Tests used:
Experiment in all cases: DAPPL (digital affinity profiling via proximity ligation, sequencing); 10 mM Tris-HCl pH 7.5, 50 mM NaCl, 1 mM DTT, 4% glycerol, room temperature, 30 min; GST-TFs on glutathione beads, 16-mer random dsDNA library, 0.1% formaldehyde crosslink after washing; high values mean tight binding
Conditions in all cases: protein: recombinant; tags: N-terminal GST; dsDNA, one strand shown
[1] = target: T1, FEV (Homo sapiens, UniProt Q99581 1-238)
T1 sequence: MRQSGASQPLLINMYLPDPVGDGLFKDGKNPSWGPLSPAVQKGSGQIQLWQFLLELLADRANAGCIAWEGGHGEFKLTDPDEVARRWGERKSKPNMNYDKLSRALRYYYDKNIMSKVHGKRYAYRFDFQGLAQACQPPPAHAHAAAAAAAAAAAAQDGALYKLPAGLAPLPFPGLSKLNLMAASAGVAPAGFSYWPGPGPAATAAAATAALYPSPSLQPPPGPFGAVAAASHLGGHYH
Outline: (§1)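 Pools of DNA-barcoded human transcription factors, expressed in yeast as GST fusions on glutathione beads and combined with a tag-only sample, were incubated with 200 nmole of a 16-mer random double-stranded DNA library. Incubation took 30 min at room temperature in Tris/NaCl/DTT/glycerol buffer and was followed by washing, 0.1% formaldehyde crosslinking, proximity ligation (BsaI/T4 ligase, 1 h, 37 °C), PCR amplification and sequencing on an Illumina NextSeq500. Binding signal is the ratio of a hexamer's read frequency for a factor to its frequency for the tag-only sample.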

[2] = target: ETV5 (Homo sapiens, UniProt P41161 1-510)
ETV5, sequence (P41161 whole entry): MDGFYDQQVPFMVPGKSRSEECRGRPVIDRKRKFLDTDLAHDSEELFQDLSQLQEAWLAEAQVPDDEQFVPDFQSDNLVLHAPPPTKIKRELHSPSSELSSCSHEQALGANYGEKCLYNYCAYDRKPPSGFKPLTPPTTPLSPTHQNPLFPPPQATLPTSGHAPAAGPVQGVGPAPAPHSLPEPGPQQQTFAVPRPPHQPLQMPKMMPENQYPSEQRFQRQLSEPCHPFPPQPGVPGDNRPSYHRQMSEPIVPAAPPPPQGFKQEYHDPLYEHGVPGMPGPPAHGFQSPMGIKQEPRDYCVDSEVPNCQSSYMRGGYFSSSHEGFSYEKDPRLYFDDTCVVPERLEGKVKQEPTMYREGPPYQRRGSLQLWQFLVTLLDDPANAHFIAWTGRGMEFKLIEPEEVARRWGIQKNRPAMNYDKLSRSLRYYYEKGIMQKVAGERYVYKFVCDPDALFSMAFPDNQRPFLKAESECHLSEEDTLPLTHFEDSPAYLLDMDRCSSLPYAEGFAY
Outline: as §1

[3] = target: T2, SPIC (Homo sapiens, UniProt Q8N5J4 1-248)
T2 sequence: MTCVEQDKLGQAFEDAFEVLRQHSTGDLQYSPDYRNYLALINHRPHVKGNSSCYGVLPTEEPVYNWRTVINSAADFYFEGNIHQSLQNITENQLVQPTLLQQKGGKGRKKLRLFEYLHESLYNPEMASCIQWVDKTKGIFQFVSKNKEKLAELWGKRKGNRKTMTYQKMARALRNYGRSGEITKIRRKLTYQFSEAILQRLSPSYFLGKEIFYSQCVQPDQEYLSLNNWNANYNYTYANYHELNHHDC
Outline: as §1

[4] = target: ELF4 (Homo sapiens, UniProt Q99607 1-663)
ELF4, sequence (Q99607 whole entry): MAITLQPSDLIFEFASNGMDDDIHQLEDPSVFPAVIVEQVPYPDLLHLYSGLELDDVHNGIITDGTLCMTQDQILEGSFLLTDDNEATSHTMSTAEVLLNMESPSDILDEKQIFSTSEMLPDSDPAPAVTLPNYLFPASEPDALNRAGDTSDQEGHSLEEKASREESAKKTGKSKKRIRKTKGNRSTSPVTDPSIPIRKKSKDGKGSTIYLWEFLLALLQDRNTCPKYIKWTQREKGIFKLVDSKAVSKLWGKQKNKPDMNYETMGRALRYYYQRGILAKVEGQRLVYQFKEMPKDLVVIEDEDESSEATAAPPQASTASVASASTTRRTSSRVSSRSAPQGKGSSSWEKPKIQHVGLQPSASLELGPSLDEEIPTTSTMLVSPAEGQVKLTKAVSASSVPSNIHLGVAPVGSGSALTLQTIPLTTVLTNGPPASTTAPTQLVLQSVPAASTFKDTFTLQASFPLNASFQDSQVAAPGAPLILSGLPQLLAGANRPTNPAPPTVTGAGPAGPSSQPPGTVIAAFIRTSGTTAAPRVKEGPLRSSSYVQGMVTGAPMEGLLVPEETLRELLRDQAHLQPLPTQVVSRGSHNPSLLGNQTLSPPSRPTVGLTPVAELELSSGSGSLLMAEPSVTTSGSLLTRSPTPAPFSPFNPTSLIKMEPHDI
Outline: as §1

[5] = target: T3, ELK4 (Homo sapiens, UniProt P28324-2 1-405)
T3 sequence: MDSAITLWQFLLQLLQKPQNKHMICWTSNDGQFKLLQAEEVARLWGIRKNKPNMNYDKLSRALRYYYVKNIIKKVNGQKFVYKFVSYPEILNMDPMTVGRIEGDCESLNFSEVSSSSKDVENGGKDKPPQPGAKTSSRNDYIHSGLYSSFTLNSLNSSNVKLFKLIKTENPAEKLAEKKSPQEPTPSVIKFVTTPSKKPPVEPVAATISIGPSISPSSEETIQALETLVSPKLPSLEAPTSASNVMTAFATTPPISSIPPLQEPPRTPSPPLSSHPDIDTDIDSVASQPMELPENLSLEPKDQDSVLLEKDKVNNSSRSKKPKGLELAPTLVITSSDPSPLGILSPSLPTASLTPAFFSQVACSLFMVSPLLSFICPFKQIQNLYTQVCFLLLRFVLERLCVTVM
Outline: as §1

[6] = target: T4, ETV2 (Homo sapiens, UniProt O00321 1-342)
T4 sequence: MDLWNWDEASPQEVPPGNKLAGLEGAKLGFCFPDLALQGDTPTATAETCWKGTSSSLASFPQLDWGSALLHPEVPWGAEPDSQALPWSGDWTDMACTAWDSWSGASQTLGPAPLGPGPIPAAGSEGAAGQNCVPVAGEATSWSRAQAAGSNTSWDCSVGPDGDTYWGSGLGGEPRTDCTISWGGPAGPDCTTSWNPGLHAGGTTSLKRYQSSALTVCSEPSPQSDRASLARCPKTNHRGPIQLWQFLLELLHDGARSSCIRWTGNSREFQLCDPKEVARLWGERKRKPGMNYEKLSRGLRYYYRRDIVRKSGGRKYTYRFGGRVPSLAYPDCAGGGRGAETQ
Outline: as §1

[7] = target: T5, ELF3 (Homo sapiens, UniProt P78545 1-371)
T5 sequence: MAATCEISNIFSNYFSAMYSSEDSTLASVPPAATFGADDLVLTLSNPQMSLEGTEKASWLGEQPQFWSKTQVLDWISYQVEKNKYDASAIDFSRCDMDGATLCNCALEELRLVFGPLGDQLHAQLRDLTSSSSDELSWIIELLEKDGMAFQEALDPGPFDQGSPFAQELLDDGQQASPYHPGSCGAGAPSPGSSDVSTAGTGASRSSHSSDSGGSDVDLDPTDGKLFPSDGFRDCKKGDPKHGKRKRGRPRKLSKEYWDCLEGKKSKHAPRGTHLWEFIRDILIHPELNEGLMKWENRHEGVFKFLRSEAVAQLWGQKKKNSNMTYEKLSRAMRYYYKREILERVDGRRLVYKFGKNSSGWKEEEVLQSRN
Outline: as §1

[8] = target: ETV1 (Homo sapiens, UniProt P50549 1-477)
ETV1, sequence (P50549 whole entry): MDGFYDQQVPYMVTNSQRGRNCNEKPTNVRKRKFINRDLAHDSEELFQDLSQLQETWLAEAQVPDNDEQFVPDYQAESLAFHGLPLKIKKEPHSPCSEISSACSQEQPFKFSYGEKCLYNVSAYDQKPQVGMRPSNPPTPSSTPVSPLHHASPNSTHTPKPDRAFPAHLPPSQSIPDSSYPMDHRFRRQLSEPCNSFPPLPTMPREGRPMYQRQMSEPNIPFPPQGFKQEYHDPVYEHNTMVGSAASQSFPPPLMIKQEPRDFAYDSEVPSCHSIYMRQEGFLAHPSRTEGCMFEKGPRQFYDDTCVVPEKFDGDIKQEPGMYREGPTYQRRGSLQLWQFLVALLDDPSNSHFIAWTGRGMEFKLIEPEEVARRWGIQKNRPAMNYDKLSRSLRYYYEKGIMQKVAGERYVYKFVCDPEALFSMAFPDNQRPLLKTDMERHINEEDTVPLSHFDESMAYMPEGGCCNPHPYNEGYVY
Outline: as §1

[9] = target: CRX (Homo sapiens, UniProt O43186 1-299)
CRX, sequence (O43186 whole entry): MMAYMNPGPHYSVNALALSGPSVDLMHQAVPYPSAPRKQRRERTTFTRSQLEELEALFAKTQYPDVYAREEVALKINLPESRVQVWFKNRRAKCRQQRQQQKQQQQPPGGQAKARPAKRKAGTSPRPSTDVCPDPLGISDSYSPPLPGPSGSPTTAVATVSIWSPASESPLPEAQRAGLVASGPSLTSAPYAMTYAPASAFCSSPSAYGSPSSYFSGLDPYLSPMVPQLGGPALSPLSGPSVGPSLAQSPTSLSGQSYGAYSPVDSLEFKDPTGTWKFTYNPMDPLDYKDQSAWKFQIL
Outline: as §1

| Sequence | binding signal [1] | binding signal [2] | binding signal [3] | binding signal [4] | binding signal [5] | binding signal [6] | binding signal [7] | binding signal [8] | binding signal [9] |
| --- | --- | --- | --- | --- | --- | --- | --- | --- | --- |
| CACGCC | 1.19 fold enrichment (6-mer frequency, TF over GST control) | 1.17 fold enrichment (6-mer frequency, TF over GST control) | 1.01 fold enrichment (6-mer frequency, TF over GST control) | 1.25 fold enrichment (6-mer frequency, TF over GST control) | 1.24 fold enrichment (6-mer frequency, TF over GST control) | 1.22 fold enrichment (6-mer frequency, TF over GST control) | 1.27 fold enrichment (6-mer frequency, TF over GST control) | 1.19 fold enrichment (6-mer frequency, TF over GST control) |  |
| CGACGC |  | 1.07 fold enrichment (6-mer frequency, TF over GST control) | 1.09 fold enrichment (6-mer frequency, TF over GST control) | 1.09 fold enrichment (6-mer frequency, TF over GST control) | 1.07 fold enrichment (6-mer frequency, TF over GST control) | 1.16 fold enrichment (6-mer frequency, TF over GST control) | 1.28 fold enrichment (6-mer frequency, TF over GST control) | 1.01 fold enrichment (6-mer frequency, TF over GST control) |  |
| CCATCA | 1.13 fold enrichment (6-mer frequency, TF over GST control) | 1.23 fold enrichment (6-mer frequency, TF over GST control) | 1.09 fold enrichment (6-mer frequency, TF over GST control) | 1.2 fold enrichment (6-mer frequency, TF over GST control) | 1.24 fold enrichment (6-mer frequency, TF over GST control) | 1.11 fold enrichment (6-mer frequency, TF over GST control) | 1.28 fold enrichment (6-mer frequency, TF over GST control) | 1.13 fold enrichment (6-mer frequency, TF over GST control) | 1.04 fold enrichment (6-mer frequency, TF over GST control) |
| GATAGC | 1.07 fold enrichment (6-mer frequency, TF over GST control) | 1.04 fold enrichment (6-mer frequency, TF over GST control) | 1.07 fold enrichment (6-mer frequency, TF over GST control) | 1.06 fold enrichment (6-mer frequency, TF over GST control) | 1.03 fold enrichment (6-mer frequency, TF over GST control) | 1.18 fold enrichment (6-mer frequency, TF over GST control) | 1.08 fold enrichment (6-mer frequency, TF over GST control) | 1.02 fold enrichment (6-mer frequency, TF over GST control) |  |
| CGCTCA | 1.13 fold enrichment (6-mer frequency, TF over GST control) | 1.19 fold enrichment (6-mer frequency, TF over GST control) | 1.06 fold enrichment (6-mer frequency, TF over GST control) | 1.24 fold enrichment (6-mer frequency, TF over GST control) | 1.32 fold enrichment (6-mer frequency, TF over GST control) | 1.26 fold enrichment (6-mer frequency, TF over GST control) | 1.16 fold enrichment (6-mer frequency, TF over GST control) | 1.13 fold enrichment (6-mer frequency, TF over GST control) | 1.2 fold enrichment (6-mer frequency, TF over GST control) |
| CGCTAC | 1.18 fold enrichment (6-mer frequency, TF over GST control) | 1.15 fold enrichment (6-mer frequency, TF over GST control) | 1.18 fold enrichment (6-mer frequency, TF over GST control) | 1.24 fold enrichment (6-mer frequency, TF over GST control) | 1.2 fold enrichment (6-mer frequency, TF over GST control) | 1.25 fold enrichment (6-mer frequency, TF over GST control) | 1.24 fold enrichment (6-mer frequency, TF over GST control) | 1.27 fold enrichment (6-mer frequency, TF over GST control) |  |
| TGACGC | 1.13 fold enrichment (6-mer frequency, TF over GST control) | 1.28 fold enrichment (6-mer frequency, TF over GST control) | 1.18 fold enrichment (6-mer frequency, TF over GST control) | 1.37 fold enrichment (6-mer frequency, TF over GST control) | 1.3 fold enrichment (6-mer frequency, TF over GST control) | 1.18 fold enrichment (6-mer frequency, TF over GST control) | 1.11 fold enrichment (6-mer frequency, TF over GST control) | 1.07 fold enrichment (6-mer frequency, TF over GST control) |  |
| GCAATA |  | 1.07 fold enrichment (6-mer frequency, TF over GST control) | 1.16 fold enrichment (6-mer frequency, TF over GST control) | 1.07 fold enrichment (6-mer frequency, TF over GST control) | 1.11 fold enrichment (6-mer frequency, TF over GST control) | 1.01 fold enrichment (6-mer frequency, TF over GST control) | 1.09 fold enrichment (6-mer frequency, TF over GST control) | 1.07 fold enrichment (6-mer frequency, TF over GST control) |  |
| AACGCC | 1.11 fold enrichment (6-mer frequency, TF over GST control) | 1.07 fold enrichment (6-mer frequency, TF over GST control) | 1.03 fold enrichment (6-mer frequency, TF over GST control) | 1.15 fold enrichment (6-mer frequency, TF over GST control) | 1.2 fold enrichment (6-mer frequency, TF over GST control) | 1.08 fold enrichment (6-mer frequency, TF over GST control) | 1.08 fold enrichment (6-mer frequency, TF over GST control) | 1.1 fold enrichment (6-mer frequency, TF over GST control) |  |
| TGCAAT | 1.2 fold enrichment (6-mer frequency, TF over GST control) | 1.21 fold enrichment (6-mer frequency, TF over GST control) | 1.14 fold enrichment (6-mer frequency, TF over GST control) | 1.2 fold enrichment (6-mer frequency, TF over GST control) | 1.28 fold enrichment (6-mer frequency, TF over GST control) | 1.04 fold enrichment (6-mer frequency, TF over GST control) | 1.24 fold enrichment (6-mer frequency, TF over GST control) | 1.26 fold enrichment (6-mer frequency, TF over GST control) | 1.03 fold enrichment (6-mer frequency, TF over GST control) |
| TAGGTC |  | 1.06 fold enrichment (6-mer frequency, TF over GST control) | 1.11 fold enrichment (6-mer frequency, TF over GST control) | 1.02 fold enrichment (6-mer frequency, TF over GST control) | 1.11 fold enrichment (6-mer frequency, TF over GST control) | 1.14 fold enrichment (6-mer frequency, TF over GST control) | 1.06 fold enrichment (6-mer frequency, TF over GST control) | 1.01 fold enrichment (6-mer frequency, TF over GST control) |  |
| ACCCCC | 1.19 fold enrichment (6-mer frequency, TF over GST control) | 1.18 fold enrichment (6-mer frequency, TF over GST control) | 1.12 fold enrichment (6-mer frequency, TF over GST control) | 1.2 fold enrichment (6-mer frequency, TF over GST control) | 1.28 fold enrichment (6-mer frequency, TF over GST control) | 1.05 fold enrichment (6-mer frequency, TF over GST control) | 1.29 fold enrichment (6-mer frequency, TF over GST control) | 1 fold enrichment (6-mer frequency, TF over GST control) |  |
| CTCAGT | 1.12 fold enrichment (6-mer frequency, TF over GST control) | 1.14 fold enrichment (6-mer frequency, TF over GST control) | 1.24 fold enrichment (6-mer frequency, TF over GST control) | 1.21 fold enrichment (6-mer frequency, TF over GST control) | 1.19 fold enrichment (6-mer frequency, TF over GST control) | 1.2 fold enrichment (6-mer frequency, TF over GST control) | 1.35 fold enrichment (6-mer frequency, TF over GST control) | 1.12 fold enrichment (6-mer frequency, TF over GST control) | 1.08 fold enrichment (6-mer frequency, TF over GST control) |
| TCATGG | 1.05 fold enrichment (6-mer frequency, TF over GST control) | 1.09 fold enrichment (6-mer frequency, TF over GST control) | 1.16 fold enrichment (6-mer frequency, TF over GST control) | 1.07 fold enrichment (6-mer frequency, TF over GST control) | 1.05 fold enrichment (6-mer frequency, TF over GST control) | 1.04 fold enrichment (6-mer frequency, TF over GST control) | 1.16 fold enrichment (6-mer frequency, TF over GST control) |  | 1.07 fold enrichment (6-mer frequency, TF over GST control) |
| CGTTAT | 1.03 fold enrichment (6-mer frequency, TF over GST control) | 1.15 fold enrichment (6-mer frequency, TF over GST control) | 1.23 fold enrichment (6-mer frequency, TF over GST control) | 1.16 fold enrichment (6-mer frequency, TF over GST control) | 1.15 fold enrichment (6-mer frequency, TF over GST control) | 1.21 fold enrichment (6-mer frequency, TF over GST control) | 1.04 fold enrichment (6-mer frequency, TF over GST control) |  | 1.05 fold enrichment (6-mer frequency, TF over GST control) |

From paper PMC7862700, “An all-to-all approach to the identification of sequence-specific readers for epigenetic DNA modifications on cytosine”
